Data on eight compounds can be found in PubChem BioAssay (NCI).

Test systems include DU-145 prostate; K-562 leukemia; MALME-3M melanoma; MDA-MB-231 breast; RXF 393 renal; SF-268 CNS; SF-295 CNS; SF-539 CNS; UACC-257 melanoma; M14 melanoma; HT29 colon; SNB-75 CNS; SNB-19 CNS; U251 CNS; PC-3 prostate; SK-MEL-5 melanoma; LOX IMVI melanoma; SK-MEL-28 melanoma; UACC-62 melanoma; HCT-15 colon.
Holding throughout (experiment): NCI-60 one-dose screen, 48 h (100 = growth as untreated, 0 = no growth, -100 = all killed)
Common to all, as to settings: 10 µM unless noted

About 83,000 compounds went through this panel and 20% of them were active in at least one assay; those are over-represented in the sample as a whole.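 Activity criterion: percent growth below 10, measured after cells in 96-well plates were exposed to a single compound concentration for 48 hours.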 Unmarked numbers belong to inactive results. The source made the active and inactive calls.

With `Cc1ccc2nc(/C(C#N)=C(/CCCO)NC(Cc3ccccc3)C(=O)OCc3ccccc3)[nH]c(=O)c2c1` (stereo not given), the growth is 98.4% in the assay on DU-145 prostate; 119% in the assay with K-562 leukemia; 126% in the assay with MALME-3M melanoma; 113% in the assay on MDA-MB-231 breast; 127% in the assay with RXF 393 renal; 102% in the assay on SF-268 CNS. For the same compound, the growth with SF-295 CNS is 98.7%; in the assay on SF-539 CNS, 65.1%; in the assay with UACC-257 melanoma, 121%; in the assay on M14 melanoma it was 98.4%; in the assay with HT29 colon, 130%; in the assay on SNB-75 CNS, 113%. The growth was 90.4% in the assay on SNB-19 CNS; 104% with U251 CNS; 115% in the assay on PC-3 prostate; 73.3% in the assay with SK-MEL-5 melanoma; 98.5% with LOX IMVI melanoma; 96.4% in the assay on SK-MEL-28 melanoma.
As to `C#CCO[C@H]1CC(CC#C)(CC#C)C(=O)[C@@H]2[C@H]1[C@H]1C[C@@H]3[C@@]4(C)CCC[C@@](C)(C(=O)OC)[C@@H]4CC[C@@]23C=C1C(C)C`, the growth in the assay on DU-145 prostate was 97.7%; in the assay on K-562 leukemia, 88.9%; in the assay on MALME-3M melanoma it was -35.9% (active); in the assay with MDA-MB-231 breast, 89.3%; in the assay on RXF 393 renal it was 102%; in the assay on SF-268 CNS, 92.9%. Besides, the growth in the assay with SF-295 CNS was 101%; with SF-539 CNS, 85.4%; in the assay with UACC-257 melanoma, 94.3%; in the assay on M14 melanoma, 95.5%; in the assay with HT29 colon, 55.7%; in the assay on SNB-75 CNS, 93.9%. The growth is 93.4% with SNB-19 CNS; 96.3% with U251 CNS; 58.8% in the assay on PC-3 prostate; 101% with SK-MEL-5 melanoma; -86.6% (active) in the assay with LOX IMVI melanoma; 99.1% in the assay on SK-MEL-28 melanoma.
Consider `COc1ccc2c(c1)/C(=N/c1n[nH]c(=S)s1)C(=O)N2`, for which the growth in the assay with DU-145 prostate was 107%; with K-562 leukemia, 82.9%; in the assay on MALME-3M melanoma, 104%; in the assay with MDA-MB-231 breast, 87.8%; in the assay on RXF 393 renal, 113%; in the assay with SF-268 CNS, 98.8%. For the same compound, the growth was 106% with SF-295 CNS; 87.4% with SF-539 CNS; 96.5% in the assay on UACC-257 melanoma; 103% in the assay with M14 melanoma; 105% in the assay on HT29 colon; 75.4% with SNB-75 CNS. Besides, the growth in the assay with SNB-19 CNS was 99.1%; with U251 CNS it was 93.8%; with SK-MEL-5 melanoma, 91.2%; in the assay with UACC-62 melanoma, 94.8%; with LOX IMVI melanoma it was 95.8%; in the assay on SK-MEL-28 melanoma, 107%.
Regarding `Cc1ccc2c(-n3nc(C#N)c(C#N)c3N)cc(=O)[nH]c2c1`, the growth is 94% in the assay on DU-145 prostate; 76% in the assay with K-562 leukemia; 78.2% with MALME-3M melanoma; 85.5% in the assay with MDA-MB-231 breast; 100% in the assay on RXF 393 renal; 94.4% with SF-268 CNS. The growth in the assay with SF-295 CNS was 94%; with SF-539 CNS, 89.8%; in the assay with UACC-257 melanoma, 87.9%; in the assay on M14 melanoma, 84.9%; with HT29 colon it was 93.7%; in the assay on SNB-75 CNS, 110%. Besides, the growth is 88.6% with SNB-19 CNS; 86.4% in the assay on U251 CNS; 93.5% with SK-MEL-5 melanoma; 80.2% in the assay with UACC-62 melanoma; 81% with LOX IMVI melanoma; 94.1% in the assay with SK-MEL-28 melanoma.
As to `CC(=O)ON1CCCC(P(=O)(OCCSC(=O)C(C)(C)C)OCCSC(=O)C(C)(C)C)C1=O` (stereo not given), the growth in the assay on DU-145 prostate is 42.5%; in the assay on K-562 leukemia it was 19.4%; in the assay with MALME-3M melanoma, 17.1%; with MDA-MB-231 breast it was 25.1%; with RXF 393 renal, -26.7% (active); with SF-268 CNS, 19.2%. For the same compound, the growth was 55.5% with SF-295 CNS; 57.6% in the assay on SF-539 CNS; 54.2% with UACC-257 melanoma; 34.3% with M14 melanoma; 19.3% in the assay with HT29 colon; 52% in the assay on SNB-75 CNS. Also, the growth in the assay on SNB-19 CNS is 19%; with U251 CNS, 6.6% (active); in the assay with PC-3 prostate it was 48.1%; in the assay with SK-MEL-5 melanoma it was -2.99% (active); with UACC-62 melanoma it was 20.4%; in the assay on LOX IMVI melanoma it was 25.8%. Also, in the assay on SK-MEL-28 melanoma, the growth was 30.7%.
As for `O=C(Nc1ncccc1OCc1ccccc1)NC1CCCCCC1`, the growth in the assay with DU-145 prostate was 92%; in the assay on K-562 leukemia, 70.6%; in the assay with MALME-3M melanoma it was 90.2%; in the assay on MDA-MB-231 breast, 90.1%; in the assay on RXF 393 renal, 106%; in the assay on SF-268 CNS, 92.3%. Also, the growth in the assay on SF-295 CNS was 85.4%; in the assay with SF-539 CNS, 98.2%; in the assay on UACC-257 melanoma it was 105%; with HCT-15 colon, 80.7%; with HT29 colon, 74.6%; with SNB-75 CNS, 97.7%. Moreover, the growth is 97.9% in the assay with SNB-19 CNS; 96.2% with U251 CNS; 48.1% in the assay on PC-3 prostate; 69.1% with SK-MEL-5 melanoma; 71.6% in the assay with UACC-62 melanoma; 93.6% in the assay on SK-MEL-28 melanoma.
With `O=C(Nc1ccc(Cl)cc1)Oc1c(Cl)c(Cl)c(Cl)c(Cl)c1Cl`, the growth with DU-145 prostate is 97.9%; with K-562 leukemia it was 89.9%; in the assay on MALME-3M melanoma, 93.7%; in the assay with MDA-MB-231 breast it was 92.9%; in the assay on RXF 393 renal, 106%; with SF-268 CNS, 92.9%. Moreover, the growth in the assay on SF-295 CNS is 83.2%; in the assay with SF-539 CNS, 94.8%; with UACC-257 melanoma it was 100%; in the assay with HCT-15 colon, 94.5%; in the assay on HT29 colon, 96.1%; in the assay with SNB-75 CNS it was 83.3%. The growth in the assay with SNB-19 CNS was 98.1%; in the assay on U251 CNS, 98%; in the assay on PC-3 prostate, 89.4%; in the assay on SK-MEL-5 melanoma it was 95.3%; in the assay on UACC-62 melanoma, 81.3%; with SK-MEL-28 melanoma, 105%.
As to `COc1cccc(Nc2ncnc3cc(NC(=O)CCl)ccc23)c1`, the growth with DU-145 prostate was -74% (active); with K-562 leukemia, -9.78% (active); with MALME-3M melanoma it was -85.3% (active); with MDA-MB-231 breast, -69.4% (active); in the assay on RXF 393 renal it was -90.2% (active); in the assay with SF-268 CNS, -57.5% (active). Besides, the growth with SF-295 CNS is -19% (active); in the assay on SF-539 CNS, -89.1% (active); with UACC-257 melanoma it was 14%; in the assay on HCT-15 colon, -43.2% (active); in the assay on HT29 colon, -79.5% (active); in the assay on SNB-75 CNS, -79.9% (active). For the same compound, the growth was -38.6% (active) in the assay on SNB-19 CNS; -99.2% (active) in the assay with U251 CNS; -80.3% (active) in the assay on PC-3 prostate; -85.8% (active) with SK-MEL-5 melanoma; -74.6% (active) in the assay with LOX IMVI melanoma; -33.7% (active) with SK-MEL-28 melanoma.
